According to paper PMC5540273 (PLoS ONE, 2017):

Columns and labels:
Conditions in all cases: concentration: 1 μM,replicates: in singlicate; n = 1
[1] = test system: ADCK4
[2] = test system: AKT1
[3] = test system: AKT2
[4] = test system: AKT3
[5] = test system: ALK
[6] = test system: T1, AMPK-alpha1
T1 construct: gene PRKAA1

[7] = test system: T2, AMPK-alpha2
T2 construct: gene PRKAA2

[8] = test system: ANKK1
[9] = test system: T3, ARK5
T3 construct: gene NUAK1

[10] = test system: T4, ASK1
T4 construct: gene MAP3K5

[11] = test system: T5, ASK2
T5 construct: gene MAP3K6

[12] = test system: AURKA
[13] = test system: AURKB
[14] = test system: AURKC
[15] = test system: AXL
[16] = test system: T6, BIKE
T6 construct: gene BMP2K

[17] = test system: BLK
[18] = test system: BMPR1A
[19] = test system: BMPR1B
[20] = test system: BMPR2
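Further: KINOMEscan kinase panel screen.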

| SMILES | %Inh [1] [%] | %Inh [2] [%] | %Inh [3] [%] | %Inh [4] [%] | %Inh [5] [%] | %Inh [6] [%] | %Inh [7] [%] | %Inh [8] [%] | %Inh [9] [%] | %Inh [10] [%] | %Inh [11] [%] | %Inh [12] [%] | %Inh [13] [%] | %Inh [14] [%] | %Inh [15] [%] | %Inh [16] [%] | %Inh [17] [%] | %Inh [18] [%] | %Inh [19] [%] | %Inh [20] [%] |
| --- | --- | --- | --- | --- | --- | --- | --- | --- | --- | --- | --- | --- | --- | --- | --- | --- | --- | --- | --- | --- |
| CC(=O)c1c(-c2ccncc2)[nH]c(-c2ccncc2)c1C [GW493036] | 46 | 0 | 1 | 28 | 31 | 13 | 0 | 3 | 3 | 17 | 0 | 0 | 16 | 5 | 17 | 23 | 38 | 0 | 0 | 24 |
| C[C@@H]1CNc2c(sc3ccc4nc(-c5ccc(O)cc5)ccc4c23)C(=O)N1 | 10 | 0 | 0 | 0 | 16 | 30 | 0 | 0 | 0 | 91 | 0 | 42 | 24 | 0 | 87 | 0 | 0 | 27 | 0 | 7 |
| Cc1ccc(C(=O)Nc2ccc(Oc3ccc4nc(NC(=O)C5CC5)cn4c3)c(F)c2)c(=O)n1-c1ccccc1 | 27 | 0 | 0 | 7 | 8 | 5 | 0 | 0 | 0 | 0 | 0 | 0 | 82 | 48 | 84 | 4 | 99.3 | 0 | 0 | 0 |
| CS(=O)c1ccc(-c2coc3ccc(-c4n[nH]c(=O)o4)cc23)cc1 (stereo not drawn) | 12 | 0 | 0 | 26 | 13 | 100 | 5 | 36 | 10 | 0 | 23 | 13 | 26 | 0 | 3 | 17 | 4 | 10 | 32 | 9 |
| CC(=O)Nc1ccc(-c2cc3ncnc(SCC(=O)O)c3s2)cc1 | 0 | 0 | 28 | 16 | 7 | 2 | 0 | 22 | 0 | 0 | 0 | 4 | 97.1 | 32 | 36 | 19 | 0 | 8 | 0 | 7 |
| Cc1ccc(CC(=O)N2CCc3cc(-c4cn(C)c5ncnc(N)c45)ccc32)cc1 [GSK2634758] | 9 | 0 | 1 | 30 | 0 | 0 | 29 | 23 | 37 | 3 | 0 | 8 | 96.1 | 47 | 98.8 | 16 | 31 | 0 | 0 | 0 |
| CS(=O)(=O)c1cccc(CNc2nc(Nc3ccc4c(c3)[C@@H]3C[C@@H]4CNC3=O)ncc2C(F)(F)F)c1 | 0 | 0 | 0 | 0 | 0 | 37 | 28 | 22 | 94.6 | 0 | 0 | 99.4 | 95.7 | 73 | 93.2 | 96.2 | 30 | 0 | 0 | 0 |
| Cl.Cl.NC[C@H](CC1CCCCC1)NC(=O)c1ccc(-c2ccnc3[nH]ccc23)s1 [GSK1581428] | 2 | 94.1 | 93.4 | 98.1 | 37 | 77 | 72 | 0 | 89 | 0 | 26 | 93.8 | 96.8 | 73 | 96.3 | 99.1 | 0 | 8 | 23 | 1 |
| Cc1n[nH]c2cc(Nc3ccnc(Nc4cccc(CN5CCOCC5)c4)n3)ccc12 [GW682569] | 97.1 | 0 | 0 | 0 | 16 | 0 | 0 | 17 | 0 | 0 | 0 | 98.9 | 55 | 93.5 | 35 | 98.1 | 0 | 0 | 87 | 6 |
| C[C@@H](Oc1cc(-n2cnc3cc(-c4ccncc4)ccc32)sc1C(N)=O)c1ccccc1Cl [GSK479719] | 9 | 0 | 6 | 0 | 31 | 5 | 17 | 0 | 75 | 4 | 8 | 0 | 48 | 100 | 89 | 98.6 | 0 | 0 | 0 | 0 |
| CN1CCN(CCNc2nc3cc(Oc4ccc(NC(=O)Nc5cc(C(F)(F)F)ccc5F)cc4)ccc3[nH]2)CC1.Cl.Cl [GW768504] | 22 | 4 | 0 | 0 | 0 | 9 | 11 | 0 | 29 | 0 | 0 | 9 | 22 | 13 | 82 | 0 | 14 | 12 | 0 | 0 |
| Cc1ccn2nc(-c3ccc(F)cc3)c(-c3ccncc3)c2c1.Cl [GW457859] | 59 | 0 | 0 | 0 | 1 | 5 | 0 | 5 | 5 | 0 | 0 | 10 | 0 | 8 | 3 | 17 | 26 | 0 | 0 | 3 |
| CN(c1cccc(CNc2nc(Nc3ccc4c(c3)CC(=O)N4)ncc2C(F)(F)F)c1)S(C)(=O)=O | 29 | 0 | 0 | 0 | 41 | 26 | 5 | 0 | 99.3 | 0 | 0 | 93.8 | 99.4 | 88 | 64 | 95 | 0 | 0 | 0 | 39 |
| CNC(=O)c1ccccc1Nc1nc(Nc2cccc(CS(C)(=O)=O)c2)ncc1C.O=CO [GSK1520489] | 33 | 0 | 0 | 0 | 95.1 | 96.4 | 97.9 | 39 | 99.1 | 0 | 13 | 100 | 99.9 | 96.8 | 100 | 99.2 | 99.6 | 0 | 99.9 | 99.3 |
| NC(=O)Nc1sc(-c2ccc(F)cc2)cc1C(N)=O [GW789449] | 7 | 0 | 0 | 0 | 52 | 25 | 15 | 86 | 0 | 26 | 0 | 55 | 83 | 85 | 40 | 98.2 | 46 | 6 | 11 | 78 |
| CCn1c(-c2nonc2N)nc2cncc(Br)c21 [SB-738004] | 23 | 0 | 13 | 0 | 31 | 18 | 0 | 1 | 0 | 13 | 0 | 14 | 17 | 0 | 22 | 23 | 0 | 0 | 17 | 58 |
| FC(F)(F)c1cc(Br)cc(Nc2nccc(-c3cnn4ncccc34)n2)c1 [GW810578] | 27 | 6 | 6 | 20 | 0 | 24 | 16 | 27 | 40 | 0 | 25 | 9 | 16 | 16 | 3 | 29 | 0 | 8 | 7 | 0 |

| SMILES | %Inh [1] [%] | %Inh [2] [%] | %Inh [3] [%] | %Inh [4] [%] | %Inh [5] [%] | %Inh [6] [%] | %Inh [7] [%] | %Inh [8] [%] | %Inh [9] [%] | %Inh [10] [%] | %Inh [11] [%] | %Inh [12] [%] | %Inh [13] [%] | %Inh [14] [%] | %Inh [15] [%] | %Inh [16] [%] | %Inh [17] [%] | %Inh [18] [%] | %Inh [19] [%] | %Inh [20] [%] |
| --- | --- | --- | --- | --- | --- | --- | --- | --- | --- | --- | --- | --- | --- | --- | --- | --- | --- | --- | --- | --- |
| c1ccc(Oc2ccc(Nc3ccnc4ccc(-c5ccccn5)cc34)cc2)cc1 [GW407034] | 19 | 0 | 17 | 0 | 28 | 10 | 0 | 0 | 26 | 4 | 11 | 6 | 19 | 4 | 0 | 8 | 90.2 | 11 | 0 | 26 |
| COc1cc(Nc2nccc(N3CCC(NC(=O)c4cccc(C#N)c4)C3)n2)cc(OC)c1OC (stereo not drawn) [GSK1379751] | 50 | 0 | 0 | 0 | 14 | 0 | 0 | 24 | 26 | 0 | 0 | 68 | 36 | 56 | 22 | 90 | 0 | 0 | 2 | 11 |
| C[C@@H](Oc1cc(-n2cnc3ccc(-c4ccncc4)cc32)sc1C(N)=O)c1ccccc1Cl [GSK483724] | 76 | 41 | 22 | 0 | 20 | 8 | 12 | 17 | 0 | 10 | 0 | 0 | 19 | 50 | 32 | 92.9 | 31 | 0 | 0 | 3 |
| C[C@@H]1CCN(C(=O)N2CCCC2)C[C@@H]1N(C)c1ncnc2[nH]ccc12 | 0 | 0 | 3 | 0 | 0 | 66 | 77 | 0 | 16 | 0 | 0 | 57 | 31 | 6 | 7 | 25 | 0 | 0 | 13 | 20 |
| CCN1CCN(CCCC(=O)Nc2n[nH]c3nc(-c4ccc(O)cc4)c(Br)cc23)CC1 [SB-731579] | 16 | 0 | 0 | 0 | 0 | 0 | 0 | 0 | 5 | 0 | 49 | 0 | 5 | 0 | 57 | 9 | 0 | 0 | 15 | 12 |
| COc1ccc(Nc2nccc(N3CCC(NC(=O)c4cccc(C#N)c4)C3)n2)cc1 (stereo not drawn) [GSK1379730] | 9 | 0 | 0 | 0 | 28 | 0 | 0 | 0 | 0 | 0 | 0 | 0 | 0 | 22 | 21 | 22 | 38 | 6 | 0 | 0 |
| O=C1NCCc2[nH]c(-c3ccncc3)cc21 | 0 | 0 | 0 | 0 | 0 | 6 | 0 | 10 | 0 | 40 | 0 | 28 | 0 | 11 | 8 | 33 | 15 | 27 | 92.9 | 43 |
| Cl.Nc1n[nH]c2cc(-c3ccccn3)ccc12 [GSK2189892] | 17 | 0 | 0 | 0 | 16 | 0 | 1 | 0 | 0 | 0 | 0 | 0 | 8 | 0 | 0 | 32 | 22 | 0 | 0 | 0 |
| Cc1cccc(-c2nc(Nc3ccncc3)c3sccc3n2)n1 [GW869641] | 8 | 5 | 0 | 3 | 33 | 20 | 27 | 12 | 0 | 25 | 29 | 48 | 43 | 30 | 33 | 13 | 15 | 4 | 82 | 37 |
| N#Cc1cccc(C(=O)NC2CCN(c3ccnc(Nc4ccc(F)cc4)n3)C2)c1 (stereo not drawn) [GSK1379708] | 20 | 0 | 0 | 0 | 26 | 16 | 0 | 0 | 0 | 0 | 0 | 0 | 0 | 33 | 20 | 22 | 32 | 0 | 0 | 0 |
| CCOC(=O)N1CCC(n2cnc(-c3ccc(F)cc3)c2-c2ccnc(N)n2)CC1 [SB-219952] | 20 | 7 | 0 | 24 | 0 | 99.8 | 4 | 0 | 0 | 0 | 0 | 19 | 37 | 19 | 19 | 4 | 1 | 10 | 0 | 22 |
| CCCC(=O)Nc1n[nH]c2ncccc12 [SB-601436] | 0 | 0 | 0 | 2 | 0 | 0 | 0 | 13 | 0 | 0 | 0 | 0 | 18 | 0 | 18 | 9 | 19 | 0 | 0 | 17 |
| O=C(NCC1CC1)c1ccc(-c2cc(C(=O)NC3CC3)ccc2F)cc1 [GW810445] | 23 | 24 | 0 | 0 | 10 | 0 | 0 | 0 | 0 | 19 | 0 | 0 | 4 | 0 | 10 | 0 | 30 | 0 | 0 | 15 |
| COc1cc2ncn(-c3cc(OCC4CCCCC4)c(C(N)=O)s3)c2cc1OC [GSK204559] | 11 | 0 | 0 | 0 | 22 | 0 | 27 | 14 | 0 | 14 | 8 | 0 | 13 | 60 | 0 | 90 | 33 | 0 | 0 | 5 |
| CC(C)c1nc(-c2cccc(NS(=O)(=O)c3ccccc3)c2)c(-c2ccnc(Nc3ccc4c(c3)CN(C)CC4)n2)s1 [GSK1649598] | 97.4 | 0 | 4 | 0 | 0 | 82 | 94.5 | 42 | 6 | 0 | 4 | 23 | 52 | 55 | 68 | 0 | 99.6 | 81 | 99.9 | 9 |
| COC(=O)c1cccc(NC(=O)NC2CCN(c3ccnc(NCc4ccc(F)cc4)n3)CC2)c1 [GSK1379860] | 18 | 0 | 0 | 0 | 30 | 0 | 0 | 0 | 10 | 0 | 4 | 0 | 0 | 13 | 9 | 13 | 24 | 0 | 0 | 9 |
